Laboratory results taken from the supplement of paper PMC10338343.
± gives the standard deviation.

These sequences were tested on MILI (PIWIL2) piRISC loaded with L1MC piRNA (26 nt) (assay: pre-steady-state target cleavage rate (min^-1); guide: L1MC piRNA 5'p-UAACUAAAUACUAUGCAAGCUGUAGG; MIWI and MILI are mouse PIWI proteins and EfPiwi is from a freshwater sponge; tags in brackets are library labels; higher = faster piRNA-guided slicing of the target). Details: auxiliary factor: 500 nM mouse GTSF1.
Summary of the method: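 In HEPES–potassium acetate buffer at 33 °C, […] transcribed, DNA-blocked target RNA library was mixed with 1 nM active affinity-purified piRISC carrying one synthetic guide, with or without 500 nM GTSF1 partner protein, for 0–8 or 0–960 min. Uncleaved targets were sequenced and normalised to depth and to weakly complementary targets; three trials were pooled and k3 was capped at 0.0001 min^-1. The pre-steady-state cleavage rate followed from a burst-and-steady-state fit.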
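Also: 1 nM active piRISC with 0.1 nM target library at 33 °C single turnover.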

Sequence | pre-steady-state target cleavage rate
UCCUGGUACACGUUGCAUAGUAUUUAGAAA | 0.0229 ± 0.011
UCCUCCUACAGCUACCAUAGUAUUUAGUAA | 0.141 ± 0.023
UCCUGGAUGUCGAUGCAUAGUAUAAAGUUA | 0.0643 ± 0.016
UCCUGGUAGAGCUUGCAUACUAUUUAGUUA | 0.0467 ± 0.011
UCCUCCUACAGCUUGCAUAGUAUUUAGAAA | 0.18 ± 0.028
UCCUGGAACAGCUUGCAAACUAUUUAGUUA | 0.0282 ± 0.0064
UCCUGGAUGAGCAAGCAUAGUAUUUACAAA | 0.0174 ± 0.0067
UCCUGGAACAGCUUGCAUAGUAUUAACUUA | 0.0356 ± 0.0096
UCCUGGAUGAGCUAGCAUAGUAUUUACAAA | 0.0471 ± 0.015
UCCUGGAUCAGCUUGCAUAGUUUUAGUUA | 0.00374 ± 0.0036
UCCUGGAUGAGCUUGCAAAGUAUUUACAAA | 0.00757 ± 0.0048
UCCUGGAUCAGCUUGCAUACUAUUUAGAAA | 0.0141 ± 0.0069
UCCUGGAUGUCGAACCAUAGUAUUUAGUUUA | 0.00592 ± 0.0031
UCCUGGAUGUCCUUGGAUAGUAUUUAGAUA | 0.129 ± 0.035
UCCUGGAUGAGCUUGCAUUGUUUUUAGUUA | 0.0047 ± 0.0044
UCCUGGAUGAGCUUGCAUAGUAAUUACUUA | 0.00616 ± 0.004
UCCUGGAUGUCCUUGCAUAGUUUUUAGAUA | 0.00584 ± 0.0044
UCCUCCUACAGCUUCGUUAGUAUUUAGUAA | 0.186 ± 0.026
UCCUGGAUCAGCUUGCAUGUAUUUAGUUA | 0.041 ± 0.0073
UCCUGGAUGAGCAUCCAUAGUAUUUAGUUA | 0.231 ± 0.059
UCCUGGAUGUCGAUGCAUAGUAUUUAGAUUA | 0.0599 ± 0.016
UCCUGGAUGUCCUUGCAUUGUAUUUAGUAA | 0.0421 ± 0.015
UCCUGGAUGUGCUUGCAUUGUAUUUAGAAA | 0.0114 ± 0.0047
UCCUGGAUGUGCUUGGAUUGUAUUUAGUUA | 0.00469 ± 0.0044
